Results as given in article PMC12136788.
Substitutions are numbered along the chain they refer to. Over roughly 5,800 sequences, “enrichment r” has its median near 0.68; the highest 2% begin near 11. Only a selection was taken, and the highest values are over-represented in it overall.

T1: UNK ZnF1-6 (called full-length) (human, UniProt Q9C0B0 30-357)
T1 sequence: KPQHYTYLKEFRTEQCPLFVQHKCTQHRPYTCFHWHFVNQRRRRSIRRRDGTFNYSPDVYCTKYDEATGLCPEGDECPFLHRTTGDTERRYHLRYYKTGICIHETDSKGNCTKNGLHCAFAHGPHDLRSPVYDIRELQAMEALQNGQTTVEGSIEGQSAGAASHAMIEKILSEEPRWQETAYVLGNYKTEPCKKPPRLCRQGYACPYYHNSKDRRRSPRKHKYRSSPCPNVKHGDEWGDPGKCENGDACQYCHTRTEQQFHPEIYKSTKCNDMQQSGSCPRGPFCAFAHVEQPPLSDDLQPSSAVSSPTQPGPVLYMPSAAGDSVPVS

B1: chr1:45660322:45660423:-|5pUTR|ENSG00000159592|unk|FALSE|unique (ssRNA)
RNA: GGGAGUUCUACAGUCCGACGAUCUCCCCUUCCCCCCUUCCCCUUUUCCCCUUUCCCCUUUUGGAAACGUGUCAGGAACCAAAUAGUUUAAGAUGAGCAGUUGAGGGGACUGAGAGAGUGAUCGACACAGAACCUGGCUUCUUCCAACAGAGGAUUGAGCAUCA
B2: ENSG00000070961:be:win_3901|3pUTR|ENSG00000070961|bound_else_gene|NA|bound_elsewhere_windowed (ssRNA)
RNA: GGGAGUUCUACAGUCCGACGAUCAAGUGACCUGUGGAUCAUCAGUAGUACCCAAGCAUGGUCCUGAACAGUGUAUUAGCAGAGCUUUAGUUUAUCUCAGUCCUGGAUGGGAGAGAGAGGGAGGAGUAAAACUGGGCAAGACAACAACAGAGGAUUGAGCAUCA
B3: chr11:95167508:95167609:-|3pUTR|ENSG00000149212|unk|FALSE|unique (ssRNA)
RNA: GGGAGUUCUACAGUCCGACGAUCAAUAAUGGAGACUGAAUGAGGCGGUUUGUAUUAAAUUAUAUGCCAUGAAGUGUUCAUUUUAGCUUUAACCUAAUUAUGACUGUACCACCAUGAAGUACAGAAUGAAAAAUUAUAUAUAUGCAACAGAGGAUUGAGCAUCA
B4: ENSG00000136451:be:win_3801|3pUTR|ENSG00000136451|bound_else_gene|NA|bound_elsewhere_windowed (ssRNA)
RNA: GGGAGUUCUACAGUCCGACGAUCACCCCUAAGCUAGAAUGUGGUUGUCAGAACCCUGAAAGUAUUAGUUCUAAAAAAAAAAAGAUAUAUACUAGAAGUAAUUGUUUUAUCAAUUCAUUGUAUAAUAAACAGGAGUGAGACUUCCAACAGAGGAUUGAGCAUCA
B5: chr8:80500255:80500365:+|CDS|ENSG00000205189|unk|FALSE|unique (ssRNA)
RNA: GGGAGUUCUACAGUCCGACGAUCGAAAAACCAAACUACAAAAAGAUUUAUUUAUAAUAUUCCACCUAAUAAUGAAACGAAUUUAGAAGAUUGCUCAGUAAUGCAGCCACCUGUUGCCUAUCCAGAAGAAAAUACACUACUCAUCAACAGAGGAUUGAGCAUCA
B6: chr8:30843048:30843149:-|CDS|ENSG00000133863|unk|FALSE|unique (ssRNA)
RNA: GGGAGUUCUACAGUCCGACGAUCGGAUACUAUAAUUGCUUCCAGAAAGUCAGAUCAUCCAAUAAACGAAGCAACAAUUAGCAUAGAAAAUUCUAAAUUUAACAGUAAUUUGCUUGCACACCCAGAUAUUUGUUGUAUUAGUGACAACAGAGGAUUGAGCAUCA
B7: chr2:42328916:42329027:+|CDS|ENSG00000143924|unk|total|mutant (ssRNA)
RNA: GGGAGUUCUACAGUCCGACGAUCAGAAGGAUCUGAUGGGACAGAUAUCAAUGCACUGGUGCGAUCCCACAACCGAAAGGUGACCGCUGUUGCCGAUGACUUUUGUAAAGUCCAUCUGUUUCAGUAUCCCUGCUCCAAAGCAAACAACAGAGGAUUGAGCAUCA
B8: chr6:52279506:52279615:-|CDS|ENSG00000112118|unk|total|mutant (ssRNA)
RNA: GGGAGUUCUACAGUCCGACGAUCUGAGUGUGGCAUUUUUAAGACAGGACGGAGAUCACUCUGUCCCUCUGUGUGCCUUUUUCCCGGAUGAGGAGAACAAUCCCCUUGAGACAGAAUAUGGCCUUUCUGUCUACAAGGAUCACCCAACAGAGGAUUGAGCAUCA
B9: chr1:17067933:17068034:-|3pUTR|ENSG00000117115|msi1|FALSE|unique (ssRNA)
RNA: GGGAGUUCUACAGUCCGACGAUCACAUAAGGACCCUGGCCUACCCUCCAGCCCAACAGCCAGUUCUGGGUCAGCUGCCAACUUAGGGGUGGUUUGAUUAUCCCAUUGAAAUUCACCAGUGCCUUUGCCAAAGACCCUCUCAUUCAACAGAGGAUUGAGCAUCA
B10: chr12:104760787:104760888:+|3pUTR|ENSG00000171310|unk|FALSE|unique (ssRNA)
RNA: GGGAGUUCUACAGUCCGACGAUCUUCUUUUCUAAUGGCAUUGAAACUUUAAAAAAAAUGGAUUCAACUGUUUUUGCAGAAUGUAGAAAGUAUUCUGUGUCCUUGGUUAAAGAAAUCCACUUGUGAAGUGUGCCUGGAAAAUGACAACAGAGGAUUGAGCAUCA
B11: ENSG00000033178:stop:overlap|stop_codon|ENSG00000033178|stop_codon|NA|stop_codon (ssRNA)
RNA: GGGAGUUCUACAGUCCGACGAUCCUAUUGAAAUUUAUGGCUGUCCGAAUAUUUGUUUGUUAAUACAUAAGUGUUCUGUAUAUUAGUAUUCUCUUAUCCUUCACAUCCAGCUUUGCUACUCUGUGGCAUUAGACAACUUUUUUCCAACAGAGGAUUGAGCAUCA
B12: chr7:123541454:123541562:-|3pUTR|ENSG00000128609|unk|FALSE|unique (ssRNA)
RNA: GGGAGUUCUACAGUCCGACGAUCUCCAUAGUGUCAUUUUAUUUUAGUCAUUAUUGAAUUAUACCAUUUACUCUGUUUUCUUAUAGUCUUAAUUUUAUUAUAUUUUGUUGUUACUGUAUUAUAUUUGAAAACCUUCAAAUUAGACAACAGAGGAUUGAGCAUCA
B13: chr7:123541454:123541562:-|3pUTR|ENSG00000128609|unk|total|mutant (ssRNA)
RNA: B12 RNA with U28C, A29C, U44C, A45C, U83C, A84C, U140C, A141C
B14: chr19:811491:811550:+|3pUTR|ENSG00000011304|msi1_unk|FALSE|overlapping (ssRNA)
RNA: GGGAGUUCUACAGUCCGACGAUCUAGCAAUAUUUCCAGUUGACCAAAUAUUCUAAUCUUUUUUCAUUUAUAUGCAAAAGAAAUAGUUUUAAGUAACUUUUUAUAGCAAGAUGAUACAAUGGUAUGAGUGUAAUCUAAACUUCCCAACAGAGGAUUGAGCAUCA
B15: chr2:227556236:227556337:+|3pUTR|ENSG00000173744|msi1|FALSE|bound_elsewhere (ssRNA)
RNA: GGGAGUUCUACAGUCCGACGAUCUGUUGAAUGCCUUUUUGCAAUGAUGACUGAGUUGUUAUCAUAGUAUUUUAAAACCUGUAUAGUGUUUUAGACUUGUUAAAACAUUGCUGUCUAGUGUACAUCUAGCUAAAAGUGUGGUUUCAACAGAGGAUUGAGCAUCA
B16: chr17:80395157:80395266:+|3pUTR|ENSG00000173821|unk|FALSE|bound_elsewhere (ssRNA)
RNA: GGGAGUUCUACAGUCCGACGAUCCUUCAAAGCCUUAACUGUCAAAUCUUGCAUUAUCUUGUUUGUACAGAAAUAUACUGGCCUAGCAGAGGCAAAAAAAAAAAAAAUGAAUUUUAUUUUACUUGUCACACCUGUCUUAAUAAACAACAGAGGAUUGAGCAUCA
B17: chr7:111727939:111728040:-|3pUTR|ENSG00000128512|unk|total|mutant (ssRNA)
RNA: GGGAGUUCUACAGUCCGACGAUCAAGUGGUAAACCGUGAUAAAGACUCCUUUUGUACCUUUUUAUGUUCACUUUUUUUUAUACCGUUUAAUCUUAAAACCAAUACGAUAUUGUCAAACGAUACAAUGUGUGACAAUGUUGUAUCAACAGAGGAUUGAGCAUCA
B18: chr5:159157431:159157536:-|3pUTR|ENSG00000145860|unk|total|mutant (ssRNA)
RNA: GGGAGUUCUACAGUCCGACGAUCCAAAAAGUGUUUUUCAGACCUCGGUAUUCCUAAUGUGGGAUGUGACUUUAUUUUAUUUUCCGCCGCAAAUUUGGAUGCCGACUGACAGACACCGCUGAAUGUCUUAAUAAAUUUAAAUUUCAACAGAGGAUUGAGCAUCA
B19: chr7:111727939:111728040:-|3pUTR|ENSG00000128512|unk|FALSE|unique (ssRNA)
RNA: B17 RNA with C34U, C35A, C83U, C84A
B20: chr10:117282838:117282939:-|3pUTR|ENSG00000165650|unk|FALSE|bound_elsewhere (ssRNA)
RNA: GGGAGUUCUACAGUCCGACGAUCCCCCUUGUGUUAUUUUUCUUCCUCUUGGUUUUUGAAUUAGUGUUAAAUAGAAUACUGUCUAGAUUCUUAAAAUAUUUUCAUUUCCAUCAUGGUUAUAACAAAUUUGCUGCAUGCCCAAACCAACAGAGGAUUGAGCAUCA
B21: chr6:11183298:11183399:-|3pUTR|ENSG00000111859|msi1|total|mutant (ssRNA)
RNA: GGGAGUUCUACAGUCCGACGAUCACAUUUCACAUUUUUAAAACCAAAUGUUCAAUCUGUAUUACUCUUUGCCGUCUUGUAUGCCGAGGCUAUUUUUAAAUCAUUAAAUUUUCCGAUCUCUGUUUUCACCGCCACUGGGUUUUCCAACAGAGGAUUGAGCAUCA
B22: chr5:159157431:159157536:-|3pUTR|ENSG00000145860|unk|FALSE|bound_elsewhere (ssRNA)
RNA: B18 RNA with C83U, C84A, C86U, C87A, C101U, C102A, C115U, C116A

These binders were tested against T1, UNK ZnF1-6 (called full-length) (assay: nsRBNS (natural sequence RNA bind-n-seq); RBNS binding buffer (assumed for nsRBNS): 25 mM Tris pH 7.5, 150 mM KCl, 3 mM MgCl2, 0.01% Triton X-100, 500 ug/ml BSA, 20 U/ml SUPERase-In, 4 C; UNK is unkempt and MSI1 is Musashi-1; names of the RNAs are library labels; protein concentration not given here; high values mean tight binding).

Binder | binding signal [enrichment R]
B1 | 0.765
B2 | 1.72
B3 | 8.52
B4 | 2.41
B5 | 9.28
B6 | 14.2
B7 | 0.381
B8 | 0.393
B9 | 0.896
B10 | 0.431
B11 | 0.919
B12 | 150
B13 | 17
B14 | 0.832
B15 | 0.596
B16 | 0.564
B17 | 2.33
B18 | 0.813
B19 | 21.5
B20 | 3.48
B21 | 1.08
B22 | 11.8
